Structures are written as SMILES. About 83,000 compounds went through this panel and 20% of them were active in at least one assay; those are over-represented in the sample as a whole.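 Cells were grown in 96-well plates and exposed to the test compound at a single concentration for 48 hours; results are reported as percent growth, with values below 10 considered active.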 A number with no mark means an inactive call. Active and inactive are the calls of the source.

This assay relates to HL-60(TB) leukemia. The assay is described as follows: NCI-60 one-dose screen, 48 h (100 = growth as untreated, 0 = no growth, -100 = all killed). Particulars: 10 µM unless noted.
For the compound `Nc1c2c(nc3ccc(Cl)cc13)CC(c1ccc(O)cc1)CC2=O` (stereo not given), the growth was 18.9%.
In the case of `O=C(O)c1cccc2c1Cc1cc([N+](=O)[O-])ccc1-2`, the growth was 120%.
Take `N#Cc1ccc(Oc2ccc3ccc(=O)oc3c2)cc1`: the growth is 82.7%.
The value for `c1cc2ccc3cc2cc1CNCCN1CCNCc2ccc4ccc(cc4c2)CNCCN(CCNC3)CCNCc2ccc3ccc(cc3c2)CNCC1` was -38.7% (active).
The value for `CCOc1ccc(C(C)=O)cc1NC(=O)c1cccc(-c2nnn(CC)n2)c1` was 7.31% (active); that for `COc1ccccc1/C=C(/C(=O)c1ccccc1)c1ccccc1` was 71.8%.
In the case of `CSc1nc(S(C)(=O)=O)nc2[nH]c(=O)[nH]c12`, the growth was 108%.
Turning to `CN(C)c1ccc(C2(Cl)c3ccccc3N(C)c3ccccc32)cc1`, the growth is 17.5%.
On to `Clc1ccc(-c2nc(-c3cccs3)cn3ccnc23)cc1`, for which the growth is 98.8%.
For `COc1ccc(NC(=O)c2sc3nc(C)c(C(=O)CCc4cccc(OC)c4)cc3c2N)cc1`, the growth is 34.6%.
As for `Cc1ccc(-c2cc3nc(C(Cl)Cl)nc(-c4ccccc4C)n3n2)cc1`, the figure is 78.4%; as for `CCOC(=O)c1c(C)nc2c(c1N)C(=O)C(=O)N2Cc1ccc(OC)cc1`, 46.6%.
The value for `CCCCCCCCCCCCCCCCCCOc1ccccc1CC(=O)OCC[N+]1(C)CCOCC1` was 56.1%; that for `CC(=O)N1N=C(c2ccc(Nc3nc(Nc4ccccc4)nc(Nc4ccccc4)n3)cc2)CC1c1ccccc1` (stereo not given) was 79.3%.
For the compound `COc1cc(-c2cc(-c3ccc(Nc4ccnc5cc(Cl)ccc45)cc3)nc(N3CCOCC3)n2)cc(OC)c1OC`, the growth is 68.2%.
Turning to `CCOP(=O)(OCC)/C(C#N)=C/c1c(C)[nH]c2ccccc12`, the growth was 96.6%.
The value for `Cc1cc(N=O)cc(C(C)(C)C)c1O` was 99.6%; that for `CCCCCCCCCCN1CC2CCCCC2C1` (stereo not given) was 68.5%.
As for `O=C(c1ccccc1)c1ccco1`, the figure is 86.1%.
With `COc1nc2c(c(=O)[nH]1)C(c1ccc(Oc3ccnc4cc(Cl)ccc34)c(OC)c1)C=C(c1cc(OC)c(OC)c(OC)c1)N2` (stereo not given), the growth is 97.9%.
The value for `O=C1C(Nc2ccc(Cl)cc2)=C(I)C(=O)c2ncccc21` was -45.8% (active).
For the compound `CCN(CC)CCOC(=O)c1cc(OCc2ccccc2)c(OCc2ccccc2)c(OCc2ccccc2)c1`, the growth was 59.6%.
As for `COc1ccc(-c2cs/c(=N\N=C\c3ccc(O)cc3O)n2/N=C/c2ccc(O)cc2O)cc1`, the figure is -32.6% (active); as for `Cc1ccc2oc3nc(C)c(C(=O)NCc4ccccc4)cc3c(=O)c2c1`, 73.4%.
The value for `C1=CC2(C=C1)OC21CCC2(C=CC3(C2)OC3C2CCCCC2)CC1` (stereo not given) was 105%; that for `Cc1nc2ccccc2c(/C=C/c2ccc(F)cc2)c1C(N)=O` was 81.1%; that for `COCCOC(=O)C1=C(C)NC(=S)NC1c1ccc2c(c1)OCO2` (stereo not given) was 92.1%.
The value for `COc1ccc(/C=C(/C(=O)N2CCNCC2)c2cc(OC)c(OC)c(OC)c2)cc1O` was -37.7% (active); that for `C=C1C(=O)O[C@H]2[C@H]1CC/C(Cn1cc(CCC)nn1)=C\CC[C@@]1(C)O[C@@H]21` was -13.9% (active); that for `CN1CCN(C(=O)[C@@]2(C)CC[C@]3(C)CC[C@]4(C)C(=CC[C@@H]5[C@@]6(C)CCC(=O)NC(C)(C)[C@@H]6CC[C@]54C)[C@@H]3C2)CC1` was -35.8% (active).
As to `CCOC(=O)c1c(C)c2c(n1C)CSc1cc(S(=O)(=O)c3ccccc3)c(=O)[nH]c1-2`, the growth was 25% [100 µM].
For the compound `O=C1NC(=O)c2c1c1c3ccccc3[nH]c1c1oc3cc(Br)ccc3c21`, the growth was 104%.
With `O=C(CC(=O)Nc1cccc(C(=O)O)c1)Nc1cccc(C(=O)O)c1`, the growth is 113%.
The value for `Cc1cc(C)nc(SCC(=O)Nc2cccc(N=Cc3ccccc3O)c2)n1` was 96.6%; that for `CC1O[C@@H](OC2[C@H](OC(=O)/C=C/c3ccc(O)c(O)c3)C(COC3O[C@H](C)C(O)C(O)[C@@H]3O)O[C@@H](OCCc3ccc(O)c(O)c3)[C@H]2O)[C@@H](O)C(O)[C@H]1O` (stereo not given in full) was 103%.
As for `CCCCCCCCCCCCC1CCC(=O)O1` (stereo not given), the figure is 88.1%; as for `O=C(O)CCNC1CCCCC1`, 97.5%.
The value for `O=C1/C(=C\c2cn(CC(O)CN3CCCCC3)c3ccccc23)c2ccccc2N1c1c(Cl)cccc1Cl` (stereo not given) was -36.5% (active).
In the case of `Fc1ccccc1Nc1ccc2nnc(-c3ccncc3)n2n1`, the growth was 92.6%.
As for `CC1(C)C2CC=C(/C=N/NC(=O)C3CCC(=O)N3)C1C2` (stereo not given), the figure is 101%.

(Values after PubChem BioAssay (NCI).)
